IL-1B inflam inh = inflammasome signaling inhibition, IL-1 beta readout | hit rate 4.7% among 360,000 | activity change, % at 57.5 µM | THP-1 LPS/ATP IL-1B secretion, AlphaLISA, 16 h; active compounds read low | AID 743279; in the data active = activity change below about -50%; inconclusive = mostly about -30% to -49%
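Secreted IL-1B measured by AlphaLISA bead assay after 16 h compound exposure of THP-1 cells; compounds (final up to 57.5 uM) added 1 h before LPS (250 ng/mL) and ATP (1.25 mM) stimulation; lower signal means less secretion.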
ATXN2 expr inh = ATXN2 expression inhibition; HEK-293 ATXN2-luciferase reporter, luminescence, 24 h; Potency, µM (top dose mostly 57 µM), hits mostly inhibitors; hit rate 0.72% among 360,000; note: nearly all actives have a fitted effect of over 55% in size
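ATXN2-luciferase reporter cells (luciferase flanked by upstream and downstream ATXN2 gene portions) were treated 24 h at 37 °C with compounds at up to 57 uM. SteadyGlo luminescence gave expression; GF-AFC fluorescence gave viability.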
USP2a block = inhibitors of human ubiquitin-specific protease USP2a; hit rate 0.01% among 330,000; Potency, µM (titrated, usually from 38.3 µM), usual class: inhibitors; AID 463254; USP2 core, Ub-CHOP2 coupled fluorogenic reporter, 485/531
Target sequence (O75604 whole entry, looked up): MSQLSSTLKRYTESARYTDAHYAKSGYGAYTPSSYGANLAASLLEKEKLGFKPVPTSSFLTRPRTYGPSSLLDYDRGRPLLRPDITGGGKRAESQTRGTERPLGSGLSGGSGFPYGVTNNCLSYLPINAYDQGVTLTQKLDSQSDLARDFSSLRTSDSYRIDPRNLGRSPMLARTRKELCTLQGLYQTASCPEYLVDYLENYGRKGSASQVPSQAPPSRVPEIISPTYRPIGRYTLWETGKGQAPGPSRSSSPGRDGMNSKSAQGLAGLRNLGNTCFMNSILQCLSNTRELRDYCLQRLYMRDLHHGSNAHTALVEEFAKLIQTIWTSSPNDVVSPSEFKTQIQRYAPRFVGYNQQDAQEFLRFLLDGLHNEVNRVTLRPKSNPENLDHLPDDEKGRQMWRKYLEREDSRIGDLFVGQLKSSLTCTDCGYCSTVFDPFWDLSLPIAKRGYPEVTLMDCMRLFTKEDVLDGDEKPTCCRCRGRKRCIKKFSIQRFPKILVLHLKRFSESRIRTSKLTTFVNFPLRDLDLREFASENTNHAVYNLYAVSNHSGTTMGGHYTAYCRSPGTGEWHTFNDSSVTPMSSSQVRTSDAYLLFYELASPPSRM
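Deubiquitinase activity read as fluorescence (485/531 nm) after Ub-CHOP2 cleavage activates the enterokinase reporter on its substrate; USP2 core 10nM, Ub-CHOP2 and substrate 25nM each, 30min compound preincubation then 60min RT; data normalized to NEM, curves fitted.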
USP1 inh = USP1/UAF1 (human) deubiquitinase inhibition; recombinant USP1/UAF1, Ub-Rhodamine cleavage fluorescence; O94782; Potency, µM (series often up to 57.1 µM), actives largely listed as inhibitors; hit rate 0.23% among 390,000; note: nearly all actives have a fitted effect of over 60% in size
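USP1/UAF1 complex at 1 nM was preincubated with compound for 15 min at room temperature, then Ub-Rho substrate (150nM final) was added. Fluorescence (480/540 nm) was read kinetically, 6 reads every 60 seconds.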
ATXN viability = cell viability loss in ATXN counter-screen; hit rate 0.49% among 400,000; S2 cells (HEK-293 line with an ATXN2-luciferase reporter) viability, CellTiter-Fluor protease fluorescence, 24 h; Potency, µM (series often up to 56.7 µM), actives largely listed as cytotoxic; note: nearly all actives have a fitted effect of over 40% in size
A number is an active result; - = inactive; ? = inconclusive; . = no result given; [ ] = another dose, or the depositor's remark. In the library only some 4.8% were active in any assay of this set; here they are far more common. Unless noted, calls come from the whole dose curve; as a rule, active = well fitted curve in the direction sought with a large enough effect; inconclusive = small, poorly fitted or top-dose-only effect, or another doubt; inactive = no such curve, though single readings can be large; an effect the other way counts as inactive or inconclusive.

SMILES	IL-1B inflam inh	ATXN2 expr inh	USP2a block	USP1 inh	ATXN viability
CCC(C)NCCOCCOc1ccc(Cl)c(C)c1C (stereo not given)	-	-	-	-	-
CN(C)/C=C1\C=C2C(=O)c3ccccc3N2C1=O	-	-	?	4.5µM	.
COC(=O)c1ccccc1NC(=O)CN(c1ccc(Cl)cc1)S(=O)(=O)c1ccc(OC)cc1	.	-	.	-	-
COc1ccc(N(CC(=O)N2CCc3ccccc32)S(=O)(=O)c2c(C)nn(C)c2C)cc1	-	-	-	-	-
Cc1cccc(Nc2nc(N)nc(-c3oc4ccccc4c3C)n2)c1	-75	-	-	?	?
CN(CCOc1ccc(Cl)cc1)C(=O)Cc1ccc(S(=O)(=O)N2CCOCC2)s1	-	-	-	-	-
Cc1c(C(=O)N2CCCCC2c2cccnc2)sc2ncnc(NCc3cccs3)c12 (stereo not given)	.	.	.	.	-
COc1ccc(OC)c(-c2csc(NC(=O)Cc3ccccc3F)n2)c1	-62	-	-	-	-
N=c1n(Cc2ccccc2)c2ccccc2n1CC(O)COc1ccc(Cl)cc1Cl (stereo not given)	-103.1	-[11.3 µM]	-	-	.
CCc1nc2ccccc2c(C(=O)OCC(=O)Nc2cccc(S(=O)(=O)N3CCOCC3)c2)c1C	-78	?	-	-	?
COc1ccc(CCN(C)Cc2cccc3ccccc23)cc1OC	-	-	-	-	-
COc1ccc(CN2CCN(Cc3c[nH]c4ccccc34)CC2)c(OC)c1	-	.	.	-	-
COc1cccc(/C=N/NC(=O)CSCC(=O)Nc2ccccc2)c1O	-	28µM	-	-	-
Cc1cc(C)cc(N2C(=O)CC(c3ccc(C(F)(F)F)cc3)C3=C2COC3=O)c1 (stereo not given)	.	-	.	-	-
O=C(CS(=O)c1ccc(C(F)(F)F)cc1[N+](=O)[O-])Oc1ccc(Cl)cc1 (stereo not given)	-98	-	-	?	?
O=[N+]([O-])c1ccc(C=NNc2ccccc2)cc1	-	-	.	-	-
CC(C)C[C@H](NC(=O)c1nc[nH]c1C(=O)NCCCCCN)C(=O)OCc1ccccc1	-	-	-	-	-
Cc1ccc(NC(=O)C(c2ccccc2)c2ccccc2)c(O)c1	-56	-	-	-	-
CN(CC1COCCO1)C(=O)c1cnn(-c2ncc3c(n2)-c2ccccc2CC3)c1C1CC1 (stereo not given)	.	.	.	.	-
CC(Sc1nnc(C2CC2)n1C)C(=O)Nc1ccc(N2CCOCC2)cc1 (stereo not given)	-	-	-	-	-
O=CN1CCCN(C(=O)c2cc(NC(=O)c3ccccc3)cc3ncn(C4CCCC4)c23)CC1	.	.	.	.	-
CCCC[C@H](CN[C@@H](CNC)[C@H](C)CC)NCCC12CCC(CC1)C2	-67.6	28.2µM	-	-	28.2µM
O=C(N/N=C/C(Cl)=C/c1ccccc1)c1cnccn1	-	-	-	-	?
CCOc1ccc2nc(N/C(N)=N/C(=S)Nc3cccc(C)c3)nc(C)c2c1	?	-	-	-	-
Cc1cc(C)c(OCCN(C)Cc2ccccc2)c(Br)c1	-	-	-	-	-
SMILES	IL-1B inflam inh	ATXN2 expr inh	USP2a block	USP1 inh	ATXN viability
Cc1ccccc1NC(=O)CSc1nc2ccc(NC(=O)COc3ccccc3F)cc2s1	.	17.8µM	.	-	?
O=C1[C@H](Oc2ccccc2)[C@@H](c2ccccc2)N1c1ccncc1	-104	?	-	?	.
N/C(=N\OC(=O)/C=C/c1ccccc1Cl)c1ccccn1	-	16µM	-	-	-
CCOC(=O)C1(CCOc2ccccc2)CCN(Cc2cc(OC)c(O)c(OC)c2)CC1	-	-	-	-	-
COc1ccc(CNC(=O)CCN2C(=O)[C@@H]3Cc4ccccc4CN3C2=O)cc1	-	-	-	-	-
N#C/C(=C/c1ccc(-c2ccc(Br)cc2)o1)C(=O)NC1CCCCC1	-55	-	-	-	.
Cc1cccc(-c2nnc(C3CCN(S(=O)(=O)c4cccc(Cl)c4)CC3)o2)c1	.	1.6µM	.	-	1.4µM
COc1ccc(/C=C/C(O)=C2/C(=O)NC3(C)CC2c2ccccc2O3)c(OC)c1OC (stereo not given)	-	.	-	-	?
CN(C)c1cc[n+](CC(=O)Nc2ccc(Cl)cc2)cc1	-51.1	?	-	-	-
CSc1ccc(CN2CCC(CO)(Cc3ccc(Cl)cc3)CC2)cc1	-94.2	?	-	-	?
COc1ccc(NC(=O)/C(Cl)=C(/Cl)S(=O)Cc2ccccc2Cl)cn1 (stereo not given)	-106.8	0.844µM	-	?	0.597µM
COc1ccc(N(CC(=O)N2CCc3ccccc32)S(=O)(=O)c2c(C)n[nH]c2C)cc1	-53.6	-	-	-	-
O=C(Cn1cnc2scc(-c3ccc(F)cc3)c2c1=O)NCC(c1ccco1)N1CCCC1 (stereo not given)	-	-	-	-	-
CC1=CC(C)C(C[N+]2(C)CCCCC2)C(C)C1 (stereo not given)	-	-	-	-	-
CCOC(=O)Cc1csc(N/N=C/c2cccc([N+](=O)[O-])c2)n1	-	-	-	-	-
OC(CNCc1ccccn1)c1ccccc1 (stereo not given)	-	-	-	-	-
Cc1ccc2nc(-c3ccc(NC(=S)NC4CC(C)(C)NC(C)(C)C4)cc3)sc2c1	-97	-	-	-	?
COc1ccccc1CNC(=O)CS(=O)(=O)Cc1nc(-c2ccccc2C)oc1C	.	-	.	-	-
C=CC[n+]1ccc(/C=C2\C=Cc3cc(C)ccc3N2CC)c2ccccc21	-65.7	?	-	-	9.47µM
CCc1ccc(-c2cc(C)no2)cc1S(=O)(=O)N1CCC(C)CC1	-	-	-	-	-
COCCOC(=O)C1=C(C)NC2=C(C(=O)CC(c3ccccc3OC)C2)C1c1cccc(O)c1 (stereo not given)	.	-	.	.	.
Cc1ccc(Nc2nc(N3CCOCC3)nc(N3CCOCC3)n2)cc1C	-60	.	-	-	-
CC(C)Cn1c(/C=N/Nc2nc3ccccc3[nH]2)nc2ccccc21	-	4.5µM	-	-	?
N#Cc1csc(CCNC(=O)c2ccccc2)n1	-	.	.	?	?
COc1cccc(CN2CCC2(C)C(=O)Nc2cccc3cccnc23)c1OC (stereo not given)	-	2.5µM	.	.	?
SMILES	IL-1B inflam inh	ATXN2 expr inh	USP2a block	USP1 inh	ATXN viability
CCOC(=O)C1=C(N)Oc2cc(O)ccc2C1c1cccc([N+](=O)[O-])c1 (stereo not given)	-97	-[11.3 µM]	-	?	-
CCCCCc1ccc(OCCCC[n+]2ccccc2)c(CCCCC)c1	-93	14µM	-	-	?
COc1ccc(NC(=O)CN2C(=O)c3ccccc3S2(=O)=O)cc1OC	-82.6	-	-	-	-
COCCNC(=O)c1cc(-c2ccc(-c3ccccc3)cc2)nc2ccccc12	-66	-	-	-	-
COc1ccc(C(=O)Nc2nc3ccccc3s2)c(OC)c1	-	0.79µM	-	-	-
Cc1nn(-c2ccccc2)c(Cl)c1/C=C(\C#N)C(=O)NC(C)C	-102	-	-	-	?
CCC(C)c1ccccc1O (stereo not given)	-	-	-	-	-
O=C(CSc1nc(Nc2ccccc2)nc(N2CCOCC2)n1)N1CCCC1	-53.0	-	-	-	-
CCNc1nc(NCC)n2c(SCC(=O)Nc3cccc(Cl)c3)nnc2n1	-	-	-	-	-
CN1/C(=C/C(=O)c2nc(S(C)(=O)=O)ncc2Cl)C(C)(C)c2ccccc21	-100	?	-	-	.
